# Experimental data reported in PubChem BioAssay (NCATS).
# Where “and” joins values, the source holds several entries; their conditions need not be identical. Equal entries are not always repeated. Inconclusive results are not listed. Where a call stands in place of a potency, no number is given. Calls of active or inactive are those of the source. Unless noted, calls come from the whole dose curve; as a rule, active = well fitted curve in the direction sought with a large enough effect; inconclusive = small, poorly fitted or top-dose-only effect, or another doubt; inactive = no such curve, though single readings can be large; an effect the other way counts as inactive or inconclusive.
# Assays:
# [1] = molecular target: Voltage-gated inwardly rectifying potassium channel KCNH2 (Homo sapiens) (UniProt Q12809); experiment: qHTS Assay for Small Molecule Inhibitors of the Human hERG Channel Activity (AID 588834);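 note: lower thallium flux fluorescence means stronger hERG block; nearly all actives have a fitted effect of over 50% in size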; note: potency is the fitted concentration of half-maximal effect
# Chain of Voltage-gated inwardly rectifying potassium channel KCNH2 (Homo sapiens) (Q12809 whole entry, looked up): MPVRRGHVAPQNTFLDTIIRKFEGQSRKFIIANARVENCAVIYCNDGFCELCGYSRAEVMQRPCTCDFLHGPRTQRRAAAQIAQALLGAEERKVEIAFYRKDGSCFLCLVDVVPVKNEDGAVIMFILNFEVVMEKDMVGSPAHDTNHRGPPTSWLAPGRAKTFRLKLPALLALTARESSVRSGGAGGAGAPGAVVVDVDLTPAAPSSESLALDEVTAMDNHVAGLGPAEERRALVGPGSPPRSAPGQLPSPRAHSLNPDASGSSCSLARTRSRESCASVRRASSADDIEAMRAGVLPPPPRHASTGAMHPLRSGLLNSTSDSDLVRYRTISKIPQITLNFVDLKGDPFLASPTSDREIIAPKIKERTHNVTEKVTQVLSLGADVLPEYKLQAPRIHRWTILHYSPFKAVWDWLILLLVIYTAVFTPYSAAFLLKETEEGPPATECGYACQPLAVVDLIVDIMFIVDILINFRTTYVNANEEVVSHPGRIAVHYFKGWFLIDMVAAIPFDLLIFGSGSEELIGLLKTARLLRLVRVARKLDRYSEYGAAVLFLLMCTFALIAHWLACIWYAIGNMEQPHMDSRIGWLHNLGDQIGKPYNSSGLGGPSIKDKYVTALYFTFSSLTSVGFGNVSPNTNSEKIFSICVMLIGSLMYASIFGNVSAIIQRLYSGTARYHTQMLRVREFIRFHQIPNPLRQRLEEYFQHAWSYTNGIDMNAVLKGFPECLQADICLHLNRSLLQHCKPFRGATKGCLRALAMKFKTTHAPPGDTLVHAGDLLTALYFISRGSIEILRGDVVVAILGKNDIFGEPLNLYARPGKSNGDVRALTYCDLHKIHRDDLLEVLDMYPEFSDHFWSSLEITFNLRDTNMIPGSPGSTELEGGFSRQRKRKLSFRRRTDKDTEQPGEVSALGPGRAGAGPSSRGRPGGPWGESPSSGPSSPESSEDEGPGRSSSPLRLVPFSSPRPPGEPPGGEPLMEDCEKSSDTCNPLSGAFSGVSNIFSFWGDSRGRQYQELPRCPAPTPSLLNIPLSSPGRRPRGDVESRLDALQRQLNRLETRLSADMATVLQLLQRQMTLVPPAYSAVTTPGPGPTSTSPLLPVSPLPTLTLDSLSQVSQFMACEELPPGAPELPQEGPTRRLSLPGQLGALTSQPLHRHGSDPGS
# Summary of the method: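 Measured: FluxOR fluorescence after thallium stimulation in U2OS cells transduced with hERG by baculovirus. Compounds pre-incubated around 10 min; medium Opti-MEM with 2% FCS. AC50 from Hill equation.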
# [2] = molecular target: Thyroid hormone receptor beta (Homo sapiens) (UniProt P10828); experiment: qHTS assay for small molecule antagonists of thyroid hormone receptor beta signaling (AID 588547; active = well fitted inhibition curve with a large enough effect in the signal ratio, with a control signal flat, not every such curve was filed as active; the % refers to the signal ratio;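 note: cells stimulated with 0.4 nM T3 agonist during compound exposure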); settings: TR-UAS-bla HEK293, beta-lactamase ratio, antagonist mode, 18 h
# Chain of Thyroid hormone receptor beta (Homo sapiens) (P10828 whole entry, looked up): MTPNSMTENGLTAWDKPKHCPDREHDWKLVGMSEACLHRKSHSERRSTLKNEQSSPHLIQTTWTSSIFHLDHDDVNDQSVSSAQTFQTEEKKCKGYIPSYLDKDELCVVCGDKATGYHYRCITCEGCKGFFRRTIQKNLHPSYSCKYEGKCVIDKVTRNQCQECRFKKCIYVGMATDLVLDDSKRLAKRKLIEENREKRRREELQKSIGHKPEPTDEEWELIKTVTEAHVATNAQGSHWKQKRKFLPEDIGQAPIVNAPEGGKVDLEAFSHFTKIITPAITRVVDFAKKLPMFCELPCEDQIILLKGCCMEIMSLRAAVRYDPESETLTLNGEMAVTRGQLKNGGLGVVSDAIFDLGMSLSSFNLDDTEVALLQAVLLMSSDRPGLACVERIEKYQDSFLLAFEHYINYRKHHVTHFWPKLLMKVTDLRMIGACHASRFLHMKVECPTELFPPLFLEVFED
# Summary of the method: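 TR-UAS-bla GripTite HEK293 cells in 2% charcoal/dextran FBS medium were preincubated 4 h at 37 C, given compound (0.59 nM to 92 uM) plus 0.4 nM T3 (final) for 18 h, then CCF4 for 2 h at RT; Hill fit gave IC50.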
# [3] = molecular target: Luciferin 4-monooxygenase (Photinus pyralis) (UniProt P08659); experiment: Biochemical firefly luciferase enzyme assay for NPC (AID 624030);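 note: purified P. pyralis luciferase at 10 nM with luciferin and ATP substrate; nearly all actives have a fitted effect of over 70% in size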
# Chain of Luciferin 4-monooxygenase (Photinus pyralis) (P08659 whole entry, looked up): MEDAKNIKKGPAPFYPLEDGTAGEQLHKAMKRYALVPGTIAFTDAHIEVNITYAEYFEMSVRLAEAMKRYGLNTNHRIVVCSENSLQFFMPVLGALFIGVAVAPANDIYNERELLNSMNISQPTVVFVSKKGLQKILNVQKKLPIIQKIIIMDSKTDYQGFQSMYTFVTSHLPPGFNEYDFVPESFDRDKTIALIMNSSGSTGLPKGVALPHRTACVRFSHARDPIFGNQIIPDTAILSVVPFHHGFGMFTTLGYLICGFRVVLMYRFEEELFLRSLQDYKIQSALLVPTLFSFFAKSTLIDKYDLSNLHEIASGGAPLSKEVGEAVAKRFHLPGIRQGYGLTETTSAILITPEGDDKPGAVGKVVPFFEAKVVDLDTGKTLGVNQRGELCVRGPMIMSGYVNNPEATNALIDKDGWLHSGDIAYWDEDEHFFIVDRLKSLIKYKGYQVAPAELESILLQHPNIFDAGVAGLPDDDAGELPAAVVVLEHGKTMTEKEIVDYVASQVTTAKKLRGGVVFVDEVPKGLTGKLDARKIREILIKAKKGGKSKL
# Summary of the method: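 Counter-screen for direct inhibition of the luciferase enzyme by approved-drug library compounds, run at 10 nM enzyme in 50 mM Tris acetate (final). Luminescence was read within 5 min of enzyme-buffer addition and normalized to PTC124 versus DMSO (0%).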
# [4] = S16 Schwann cell viability assay (CellTiter-Glo assay) (AID 624031);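 note: cellular ATP luminescence as a viability measure; nearly all actives have a fitted effect of over 70% in size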
# Summary of the method: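 Luminescent ATP read-out (CellTiter-Glo) after 24 h compound exposure of native S16 rat Schwann cells at 37 °C. Signals were normalized between cell-free wells and DMSO-treated cells, set as 0% activity.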
# [5] = S16 Schwann cell PMP22 intronic element beta-lactamase assay (AID 624044; calls by dose curve; note: nearly all actives have a fitted effect of over 15% in size); settings: S16 rat Schwann cells, PMP22 element beta-lactamase FRET, 24 h; ratio activity, negative = inhibition: at 38.3 µM (top of the series)
# Summary of the method: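 Rat S16 Schwann cells with beta-Lac driven by a PMP22 intronic element, compound-treated 24 h at 37 °C. LiveBLAzer FRET B/G read: 460 nm normalized to potassium clavulanate vs DMSO; 535 nm FRET as viability; concentration-effect curves classified.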
# [6] = qHTS assay for small molecule antagonists of retinoid X receptor alpha signaling (AID 588546; active = well fitted inhibition curve with a large enough effect in the signal ratio, with a control signal flat, not every such curve was filed as active; the % refers to the signal ratio; note: potency is the fitted concentration of half-maximal effect;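 for max response: cells stimulated with 9-cis-retinoic acid as agonist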); settings: HEK293T RXRa-UAS-bla, beta-lactamase ratio, antagonist mode; measured here: W530 green channel, cytotoxicity proxy
# Summary of the method: (§1)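 Beta-lactamase reporter inhibition, read as CCF4 fluorescence ratio (ex 405, em 460/530 nm) after 2 h at RT. HEK293T UAS-bla cells, 2500/well, were stimulated with 9-cis-RA at 500 or 100 nM final alongside test compound for 18 h at 37 C.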
# [7] = molecular target: Retinoic acid receptor RXR-alpha (Homo sapiens) (UniProt P19793); experiment: as above; settings: HEK293T RXRa-UAS-bla, beta-lactamase ratio, antagonist mode
# Chain of Retinoic acid receptor RXR-alpha (Homo sapiens) (P19793 whole entry, looked up): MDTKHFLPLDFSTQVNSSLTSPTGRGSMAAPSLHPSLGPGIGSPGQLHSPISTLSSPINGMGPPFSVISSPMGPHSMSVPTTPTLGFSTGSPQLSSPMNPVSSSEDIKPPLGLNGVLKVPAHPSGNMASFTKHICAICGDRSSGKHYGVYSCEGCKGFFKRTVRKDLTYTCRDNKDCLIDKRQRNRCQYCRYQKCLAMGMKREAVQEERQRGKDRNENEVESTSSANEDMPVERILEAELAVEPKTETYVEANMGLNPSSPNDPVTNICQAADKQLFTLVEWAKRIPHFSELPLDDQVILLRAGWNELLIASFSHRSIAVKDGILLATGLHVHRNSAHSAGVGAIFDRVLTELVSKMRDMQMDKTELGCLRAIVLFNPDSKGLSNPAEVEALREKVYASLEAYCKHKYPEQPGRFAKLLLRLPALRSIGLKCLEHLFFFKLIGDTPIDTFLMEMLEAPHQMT
# Summary of the method: as §1
# [8] = molecular target: Retinoic acid receptor RXR-alpha (Homo sapiens) (UniProt P19793); experiment: qHTS assay for small molecule agonists of retinoid X receptor alpha signaling (AID 588544; calls by dose curve)
# [9] = S16 Schwann cell PMP22 intronic element firefly luciferase assay (AID 624032); note: potency is the fitted concentration of half-maximal effect; nearly all actives have a fitted effect of over 30% in size
# Summary of the method: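 Rat S16 Schwann cells stably carrying a PMP22 intronic element-driven Fluc reporter were seeded overnight, then exposed to compounds for 24 h at 37 °C. Luminescence was normalized to PTC124 (positive control) and DMSO (0% activity).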
structure (smiles),measurement,setting,value
C/C=C/c1ccc(OC)cc1,Potency,[1],inactive
CC(=O)Oc1ccc(C(c2ccc(OC(C)=O)cc2)c2ccccn2)cc1,activity change % (negative = inhibition),[2],5.36% (inactive)
same,Potency,[1],inactive
same,Potency,[3],inactive
same,Potency,[4],inactive
same,Potency,[5],inactive
COC1=CC(=O)C[C@@H](C)[C@]12Oc1c(Cl)c(OC)cc(OC)c1C2=O,activity change % (negative = inhibition),[2],-47.5% (inactive)
same,Potency,[4],inactive
same,Potency,[5],inactive
C[C@H]1C[C@H]2[C@@H]3CCC4=CC(=O)C=C[C@]4(C)[C@@]3(Cl)[C@@H](O)C[C@]2(C)[C@@]1(O)C(=O)CO,max response,[6],10.8%
same,max response,[7],-25.7% (inactive)
same,activity change % (negative = inhibition),[2],1.92% (inactive)
same,Potency,[1],inactive
same,Potency,[3],inactive
same,Potency,[4],inactive
CN(C)CC/C=C1/c2ccccc2COc2ccc(CC(=O)O)cc21,Potency,[1],inactive
OC[C@H]1O[C@@H](n2cnc3c(=S)nc[nH]c32)[C@H](O)[C@@H]1O,Potency,[1],inactive
O=C(OCC(O)CO)c1ccccc1Nc1ccnc2cc(Cl)ccc12 (stereo unspecified),Potency,[1],inactive
CN(C)/N=N/c1nc[nH]c1C(N)=O,outcome,[8],inactive
same,max response,[6],-0.507%
same,max response,[7],17.7% (inactive)
same,activity change % (negative = inhibition),[2],-19.3% (inactive)
same,Potency,[1],inactive
same,Potency,[3],inactive
same,Potency,[4],inactive
NC(=NCCCCCCN=C(N)/N=C(\N)Nc1ccc(Cl)cc1)/N=C(\N)Nc1ccc(Cl)cc1,max response,[6],21.2%
same,Potency,[7],39.8 µM (active)
same,Potency,[1],inactive
same,Potency,[3],inactive
same,Potency,[5],inactive
C[C@H](CCC(=O)O)[C@H]1CC[C@H]2[C@@H]3C(=O)C[C@@H]4CC(=O)CC[C@]4(C)[C@H]3CC(=O)[C@]12C,Potency,[1],inactive
C=CCc1ccc(O)c(OC)c1,outcome,[8],inactive
same,max response,[6],-4.42% and -7.03%
same,max response,[7],-1.42% (inactive) and -1.33% (inactive)
same,Potency,[1],inactive
same,Potency,[3],inactive
same,Potency,[4],inactive
CCOC(=O)[C@H](CCc1ccccc1)N[C@@H](C)C(=O)N1Cc2ccccc2C[C@H]1C(=O)O,Potency,[1],inactive
O=C1OC(c2ccc(O)cc2)(c2ccc(O)cc2)c2ccccc21,outcome,[8],inactive
same,max response,[6],6.51%
same,max response,[7],-28% (inactive)
same,activity change % (negative = inhibition),[2],-18.5% (inactive) and 8.75% (inactive)
same,Potency,[1],15.8 µM (active)
same,Potency,[9],25.6 µM (active)
same,Potency,[5],inactive
